Measured values: PubChem BioAssay AID602332 (National Center for Advancing Translational Sciences (NCATS), 2012)
“And” between values parts separate entries of the source, which are not always exact repeats. Identical values can stand only once. Out of some 420,000 compounds screened, about 75 (0.02%) were called active. The sample holds actives, similar compounds and a random draw of the others, so the mix is not that of the screen. Calls follow the shape of the dose curve; as a rule, active = well fitted activation curve with a large enough effect; inconclusive = small, poorly fitted or top-dose-only effect; inactive = no such curve, though single readings can be large or run the other way. Some structures have more than one record in an assay (separate samples or runs), and their calls can disagree.

Test: qHTS for Inducers of the Endoplasmic Reticulum Stress Response (ERSR) in Human Glioma: qHTS; also: nearly all actives have a fitted effect of over 35% in size; as to activation: % of control where 0% means no effect
Conditions: U87-MG GRP78 promoter luciferase reporter, 16 h; activation: active compounds read high
Description: Primary protein unfolding takes place for many diseases, including diabetes and hypoxia, , and triggers a reaction in the cells called ER stress response (ERSR). ). ERSR is designed as a repair mechanism, but ultimately leads to cell death via apoptosis if conditions triggering protein unfolding persist (1). The molecular clue to ERSR activation is the enhancement of the expression of key molecular chaperones, including the glucose regulated protein (GRP) 78. GRP78 is the main sensor for protein folding and the main actuator of the ERSR.
In a collaboration between the Southern Research Institute and the NIH Chemical Genomics Center, a cell based screen was developed that reliably uses GRP78 as a sensor to identify small molecules as inducers of ERSR. In resting conditions, GRP78 binds proteins and acts as a natural repressor. Once unfolded proteins are present in the ER, GRP78 releases some of the repressors and binds to the unfolded proteins. The release of the repressors executes the ERSR program. Using a human glioma cell line in a miniaturized, luminescent format, a high-throughput screen was developed to identify actuators of the ERSR.
(1) Soboloff, J. and S. A. Berger (2002). "Sustained ER Ca2+ depletion suppresses protein synthesis and induces activation-enhanced cell death in mast cells." J Biol Chem 277(16): 13812-20.
NIH Chemical Genomics Center [NCGC]
NIH Molecular Libraries Probe Centers Network [MLPCN]
Assay Submitter (PI): Maurizio Grimaldi, Southern Research Institute
Stable transfected human glioma cell line, U87-MG, are dispensed at density 1000 cells/well into Greiner white solid bottom 1536-well assay plates. Compounds are transferred via Kalypsys pin tool equipped with 1536-pin array (10nl slotted pins, V&P Scientific, San Diego, CA). The assay plates will be incubated for 16 hours and developed by adding appropriate quantities of the Promega Bright Glo reagent. The plates will be incubated at room temperature for 10 minutes prior to being transferred into a ViewLux high-throughput CCD imager (PerkinElmer), wherein end-point measurements of luminescence are acquired.
Potency is read from the fitted curve at half-maximal effect.

activation, inactive:
O=S(O)CNc1ccc(S(=O)(=O)c2ccc(NCS(=O)O)cc2)cc1 -4.53%, COC(=O)NC(c1ccccc1)[C@]1(C(C)=O)CCCC1=O (stereo not given in full) -3.63%, c1ccc(CN2CCN(Cc3ccc4c(c3)CN(Cc3c[nH]c5ccccc35)CCO4)CC2)nc1 -3.67%, CCS(=O)(=O)Nc1cc(C(=O)N2C[C@@H](C)O[C@@H](C)C2)c2c(c1)nc(-c1ccccc1)n2C -5.69%, CCOC(=O)N1CCC(N2CCOc3ccc(CN4CCC(O)(c5cccnc5)CC4)cc3C2)CC1 -2.68%, COc1ccccc1-c1ccnc(-n2ncc(C(=O)NCCCN3CCOCC3)c2C)n1 -5.22%, O=C(O)c1ccc(/C=C2/SC(=S)N(c3cccc(C(F)(F)F)c3)C2=O)cc1 2.71%, C#C[C@]1(O)CC[C@H]2[C@@H]3CCC4=CC(=O)CC[C@@H]4[C@H]3CC[C@@]21CC 3.01% and -1.02%, COc1cc([C@@H]2c3cc4c(cc3[C@@H](O[C@@H]3O[C@@H]5CO[C@@H](C)O[C@H]5[C@H](O)[C@H]3O)[C@H]3COC(=O)[C@H]23)OCO4)cc(OC)c1OP(=O)(O)O -3.95%, CCCS(=O)(=O)NCc1c(C)ncc2c1CCN(C(=O)c1ccc(F)c(F)c1)C2 -4.76%, Fc1ccc(Cl)cc1-c1nc(Nc2ccncc2)c2nccnc2n1 -1.14%, N#Cc1ccccc1-c1ccc2ncnc(NCc3cccnc3)c2c1 -2.79%, Cc1[nH]c2c(C(=O)NCC3Cc4cccc(-c5cccnc5)c4O3)cccc2c1C (stereo not given) -3.83%, CC(O)(COc1ccccc1)c1ccc2c(c1)CN(Cc1cn[nH]c1-c1ccc(F)cc1)CCO2 (stereo not given) -3.22%, C=C1C(=O)C23C(O)C1CCC2[C@]12COC3(O)C(O)C1C(C)(C)CC[C@H]2O (stereo not given in full) -12.5%, CO[C@H]1COC(=O)[C@@H](C)NC(=O)C/C=C\[C@@H](C)[C@H](OC)COC(=O)C/C=C\[C@@H]1C -4.07%, C[C@@H]1O[C@@H](OC[C@H]2O[C@@H](Oc3cc(O)c4c(c3)O[C@H](c3ccc(O)c(O)c3)CC4=O)[C@H](O)[C@@H](O)[C@@H]2O)[C@H](O)[C@H](O)[C@H]1O -3.44%, CC(=O)OCC1OC(C#Cc2ccccc2Cl)C=CC1OC(C)=O (stereo not given) -1.79%, COCC(=O)Nc1cc(C(=O)N2CCCC(c3ccccc3)CC2)c2c(c1)nc(-c1ccncc1)n2C (stereo not given) 1.99%, CCOC(=O)N/N=C1/C[C@@H](O)[C@@H](O)[C@@H]2[C@@H]3C(=O)N(CC)C(=O)[C@H]3CC[C@H]12 -5.32%, C/C(CCN1CCCCc2nc(C)c(C)cc21)=N\O[C@@H](C)c1cn([C@@H]2COC[C@@H]2O)nn1 -4.19%, C[C@@H]1O[C@@H](OC[C@H]2O[C@@H](Oc3c(-c4cccc(O)c4O)oc4cc(O)cc(O)c4c3=O)[C@H](O)[C@@H](O)[C@@H]2O)[C@H](O)[C@H](O)[C@H]1O -4.32%, COC(=O)c1ccccc1-c1cc(C)cc2c1OC(CNC(=O)C1CCOC1)C2 (stereo not given) -1.81%, FC(F)(F)c1cccc(-c2cn[nH]c2C2CCCN(Cc3cccn3-c3ccccn3)C2)c1 (stereo not given) -5.05%, COC(=O)c1c(OCc2ccc(F)cc2)cc(=O)n2c1CCN(Cc1ccc3cccnc3c1)CC2 -4.1%, Cc1c(S(=O)(=O)O)oc2c1C(=O)C(=O)c1c-2ccc2c1CCCC2(C)C -3.94%, CO[C@H]1COC(=O)[C@@H](OCc2ccccc2)/C=C\[C@H](C)[C@@H](OC)COC(=O)[C@H](OCc2ccccc2)/C=C\[C@@H]1C -0.0422%, COc1ccnc(C[S@@](=O)[C@@H]2Nc3ccc(OC(F)F)cc3N2)c1OC -1.51%, COc1ccc(/C=C/NC(=O)c2ccc(OC)cc2)cc1 -1.95%, COC(=O)C1CCCCN1Cc1ccc2c(c1)CN(Cc1cc(OC)c3c(c1)OCO3)CCO2 (stereo not given) 0.195%, C=C1C(=CC=C2CCC[C@]3(C)[C@@H]([C@H](C)C=C[C@H](C)C(C)C)CC[C@@H]23)C[C@@H](O)C[C@@H]1O -0.319%, CN1CCN(/[N+]([O-])=N/Oc2ccc([N+](=O)[O-])cc2[N+](=O)[O-])CC1 20.9%, Cc1cc(C(=O)NCC2Cc3cccc(-c4cncnc4)c3O2)c(C)o1 (stereo not given) -0.609%, CO[C@H]1COC(=O)[C@H](Cc2ccccc2)NC(=O)C/C=C\[C@@H](C)[C@H](OC)COC(=O)C/C=C\[C@@H]1C -4.82%, CCCNC(=O)OC[C@@H]1O[C@H](c2ccccc2)C=C[C@@H]1Oc1ccc(OC)cc1 -2.78%, CC(C)(C)c1ccc(OC2C=CC(C#Cc3ccccc3)OC2CO)cc1 (stereo not given) -2.6%, CN1CCc2nc(-c3ccccc3)c(-c3ccccc3)cc2C1 -5.76%, CC(=O)/C(C)=N\O -3.3%, CC(C)N1C[C@@H](NCc2ccccc2O)C[C@H]1C(=O)N1CCN(c2cccc(C(F)(F)F)c2)CC1 -4.06%, CO[C@H]1[C@H](NC(=O)C(C)C)c2ccccc2C12CCN(Cc1cnc(N(C)C)s1)CC2 -3.14%, CC(C)c1cc(C(=O)N2CCOc3ccc(CN4CCC(Oc5cccnc5)CC4)cc3C2)n[nH]1 -4.01%, COc1cccc([C@H]2Oc3ccc(OC)cc3/C(=N\OCC[C@@H]3C=C[C@H](OC(C)=O)[C@H](COC(C)=O)O3)[C@@H]2O)c1 -2.8%, CN1CC(O)c2cc(N=NC(N)=O)c(O)cc21 (stereo not given) 4.72%, COc1cc(=O)n2c(c1C(=O)N(C)Cc1nccs1)CCN(Cc1ccc(Cl)cc1)CC2 -5.15%, CC1(C)[C@H](O[C@H]2O[C@H](C(=O)O)[C@@H](O)[C@H](O)[C@H]2O[C@@H]2O[C@H](C(=O)O)[C@@H](O)[C@H](O)[C@H]2O)CC[C@@]2(C)[C@H]1CC[C@]1(C)[C@H]2C(=O)C=C2[C@H]3C[C@@](C)(C(=O)O)CC[C@]3(C)CC[C@]21C -2.51%, Cc1cc(-c2ccnc(-n3ncc(C(=O)NCCc4ccncc4)c3C)n2)c(C)s1 -1.46%, O=C(c1cn(CC2CCCN(Cc3cc4ccccc4s3)C2)nn1)N1CCCC1 (stereo not given) -4.62%, Cc1cc(C)cc(CN2CCc3nnc(C(NS(C)(=O)=O)C(C)C)n3CC2)c1 (stereo not given) -4.09%, CCOc1ccc2nc(N3CCCN(CCCn4cccn4)CC3)nc(C)c2c1 0.4%, CN1[C@H]2CC(OC(=O)[C@@H](CO)c3ccccc3)C[C@H]1[C@H]1O[C@H]12 (stereo not given in full) -4%, CC(C)(C)c1ccc(C(=O)C[N+]2(C)CCCc3ccccc32)cc1 (stereo not given) -4.17%, O=C(c1cccc(F)c1)N1CCC2(CCCN(Cc3ccncc3)C2)CC1 -4.07%, CO[C@@H]1COC(=O)[C@H](Cc2ccccc2)NC(=O)C/C=C\[C@@H](C)[C@H](OC)COC(=O)[C@@H](C)NC(=O)C/C=C\[C@H]1C -5.06% and -3.17%, O=C(C[n+]1ccncc1)c1ccc2c(c1)CCCC2 -0.663%, COC(=O)[C@@H]1C[C@H](NC(=O)c2ccccc2C(F)(F)F)CN1Cc1cccc(O)c1 -4.69%, CO/N=C(\C(=O)N[C@@H]1C(=O)N2C(C(=O)O)=C(Cn3nnc(C)n3)CS[C@H]12)c1csc(N)n1 -1.86%, CCC1(C2CCN(C(=O)c3cccc(F)c3F)CC2)NC(=O)N(CCc2scnc2C)C1=O (stereo not given) -1.9%, Cc1ccc(-c2ccc(C(=O)N3CCc4nnc(CNC(=O)c5ccccc5)n4CC3)cc2)cc1 -3.28%, CO[C@@]12[C@@H](COC(N)=O)C3=C(C(=O)C(C)=C(N)C3=O)N1C[C@@H]1N[C@@H]12 -2.04%, CN(C)C(=O)[C@@H]1C[C@@H](Sc2nc3ccccc3[nH]2)CN1Cc1ccc(Cl)cc1 -3.23%, OCC1CCCN(c2nc3cc4c(cc3cc2CNCc2cccs2)OCO4)C1 (stereo not given) -3.02%, COc1ccc(F)c(CN2CCC3(CCC(CNC(=O)c4ccn(C)n4)O3)CC2)c1 (stereo not given) -4.54%, Cc1cc(-c2ccnc(-n3ncc(C(=O)NC(C)(C)CO)c3C3CC3)n2)c(C)s1 -3.21%, COc1c(O)c2c(=O)cc(OC)c3c4c(OC)cc(=O)c5c(O)c(OC)c6c(c(c1C[C@@](C)(O)[C@H]6C(C)=O)c23)c54 -6.89%, CCC1CN(CCNC(=O)c2cccnc2C)Cc2cc(OC)ccc2O1 (stereo not given) -0.134%, O=C(NCC1Cc2cc(F)cc(-c3cnccn3)c2O1)C1COc2ccccc2O1 (stereo not given) -2.7%, COc1cccc(CN2CCC3(CC2)c2ccccc2[C@@H](NC(=O)c2ccccc2OC)[C@@H]3O)c1 -2.93%

Potency, active:
C#C[C@]1(O)CC[C@H]2[C@@H]3CCC4=CC(=O)CC[C@@H]4[C@H]3CC[C@@]21CC 20 µM, C=C(C)C1CC=C(C)C(O)C1 (stereo not given) 11.2 µM, COc1c(O)cc2oc(-c3ccc(O)c(O)c3)cc(=O)c2c1O 20 µM
